Our source for the Potency and activity change, positive = activation values is PubChem BioAssay (Tox21).

Where “and” joins values, the source holds several entries; their conditions need not be identical. Equal values may be shown once. A number with no mark means an inactive call. Inconclusive results are not listed. Calls of active or inactive are those of the source. Unless noted, calls come from the whole dose curve; as a rule, active = well fitted curve in the direction sought with a large enough effect in the repeat runs; inconclusive = weak or mixed curves; inactive = no such curve, though single readings can be large; an effect the other way counts as inactive or inconclusive.

Assay [1] in a line: qHTS assay to identify small molecule agonists of the constitutive androstane receptor (CAR) signaling pathway - cell viability counter screen (AID 1224836). Note: nearly all actives have a fitted effect of over 45% in size. Note: potency is the fitted concentration of half-maximal effect. In outline: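 Cells were seeded and incubated 4 hrs. Compounds were added across 15 concentrations together with PK11195 at 0.75 uM final. Plates were incubated 23 hrs at 37 C. CellTiter-Fluor was added and fluorescence measured.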
Background: qHTS replaces the single test concentration by a dilution series.

Assay [2] can be described thus: qHTS assay to identify small molecule antagonists of the constitutive androstane receptor (CAR) signaling pathway - cell viability counter screen (AID 1224837). Note: nearly all actives have a fitted effect of over 45% in size. Note: potency is the fitted concentration of half-maximal effect. In outline: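 Read-out: CellTiter-Fluor fluorescence after 23 hr at 37 C/5% CO2. Cells: HepG2 double-stable for hCAR and CYP2B6-2.2kb. Compounds tested at 15 concentrations in the presence of CITCO, final concentration 50 nM.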

In assay [3] the target is Nuclear receptor subfamily 1 group I member 3 (Homo sapiens) (UniProt Q14994). Kind of assay: qHTS assay to identify small molecule antagonists of the constitutive androstane receptor (CAR) signaling pathway (AID 1224838).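 Note: HepG2 cells stably expressing hCAR with CYP2B6 luciferase reporter stimulated by CITCO; nearly all actives have a fitted effect of over 40% in size.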 Note: potency is the fitted concentration of half-maximal effect. The procedure, abridged:
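Read-out: ONE-Glo luciferase luminescence after 30 min at room temperature. HepG2-CYP2B6-hCAR double-stable cells, compounds in 15-point titration plus 50 nM CITCO final, 24 h at 37 C/5% CO2.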

For assay [4] the target is unchanged. The assay can be described thus: qHTS assay to identify small molecule agonists of the constitutive androstane receptor (CAR) signaling pathway (AID 1224839).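 Note: HepG2 cells stably carrying human CAR and a CYP2B6 luciferase reporter; nearly all actives have a fitted effect of over 15% in size.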 In outline: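 Cells were plated and incubated 4 hrs, then dosed with compounds at 15 concentrations. PK11195 was added to 0.75 uM final. After 24 hrs at 37 C, luciferase luminescence was measured.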
Assay [5] is described as follows: qHTS assay to identify small molecule antagonists of the estrogen related receptor signaling pathway with the pleiotropic PPARgamma coactivator (PGC) from Tox21 10K library - cell viability counter screen (AID 1224840; active = well fitted cell-killing curve with a large enough effect in the repeat runs, not every such curve was filed as active; note: nearly all actives have a fitted effect of over 40% in size; note: potency is the fitted concentration of half-maximal effect). In outline: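 Fluorescence read-out of CellTiter-Fluor viability reagent, added after cells had been exposed to compound in DMSO for 17.5 h at 37 C; 30 min development at 37 C/5% CO2. Cells: PGC/ERR line, 2,000/well.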

A short description of assay [6]: qHTS assay to identify small molecule antagonists of the estrogen related receptor signaling pathway with the pleiotropic PPARgamma coactivator (PGC) from Tox21 10K library (AID 1224841; call rule not given here; note: actives are mostly falling curves and most rising ones were filed inactive; nearly all actives have a fitted effect of over 50% in size; note: potency is the fitted concentration of half-maximal effect). The procedure, abridged: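 Luminescence read-out (One-Glo luciferase reagent, 30 min at room temperature) from PGC/ERR cells exposed to DMSO-dissolved test compounds for 18 h at 37 C; cells, 2,000 per well, had been preincubated 6 h before compound transfer.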

A short description of assay [7]: qHTS assay to identify small molecule agonists of the estrogen related receptor signaling pathway with the pleiotropic PPARgamma coactivator (PGC) from Tox21 10K library (AID 1224842). Note: nearly all actives have a fitted effect of over 15% in size. In outline:
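PGC/ERR reporter cell line, 2,000 cells per well, incubated 6 h at 37 C before 23 nL compound in DMSO was added. After 18 h at 37 C, One-Glo luminescence read following 30 min at room temperature.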

Assay [8] is described as follows: qHTS assay to identify small molecule agonists of the hypoxia (HIF-1) signaling pathway - cell viability counter screen (AID 1224844; calls by dose curve; note: nearly all actives have a fitted effect of over 50% in size; note: potency is the fitted concentration of half-maximal effect). In outline: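 CellTiter-Glo luminescence read-out, 30 min RT, taken in the same wells as the beta-lactamase HRE reporter assay; HRE-bla ME-180 cells, 0.5% dialyzed FBS, 17 hr compound treatment at 37C, 5% CO2.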
Assay [9] can be described thus: qHTS assay to identify small molecule agonists of H2AX (AID 1224845; active = well fitted activation curve with a large enough effect in the signal ratio in the repeat runs, not every such curve was filed as active; the % refers to the signal ratio). In outline: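 Wild-type CHO-K1 cells, plated overnight, exposed 3hr at 37C to 15 concentrations (0.76% DMSO final). Lysed, then HTRF anti-pH2AX (S139) cryptate and anti-H2AX-d2 antibodies, 24 hr room temperature; 665/620 nm emission read.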
Assay [10] is described as follows: qHTS assay to identify small molecule agonists of H2AX - cell viability counter screen (AID 1224847; calls by dose curve; note: nearly all actives have a fitted effect of over 30% in size; note: potency is the fitted concentration of half-maximal effect). The procedure, abridged: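 Cytotoxicity counter screen in wild-type CHO-K1 cells: a 3 hr compound treatment at 37C across 15 concentrations, followed by CellTiter-Glo luminescence to gauge viable cells.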
Assay [11] can be described thus: qHTS assay to identify small molecule antagonists of the estrogen related receptor (ERR) signaling pathway from Tox21 library (AID 1224848). Note: nearly all actives have a fitted effect of over 50% in size. Note: potency is the fitted concentration of half-maximal effect. In outline:
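Quantitative high-throughput format: ERR reporter cells (2,000/well) pre-incubated 6 h, treated 18 h at 37 C with compounds in DMSO alongside positive and negative controls, then read by ONE-Glo luminescence.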

Assay [12] is described as follows: qHTS assay to identify small molecule agonists of the estrogen related receptor (ERR) signaling pathway from Tox21 library (AID 1224849; calls by dose curve; note: nearly all actives have a fitted effect of over 15% in size). The following applies: ERR reporter cell line, ONE-Glo luciferase, 18 h; at 92.4 µM (top of the series) unless noted. In outline:
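Luminescence readout (ONE-Glo, 30 min RT) after 18 h compound exposure at 37 C of NTP-supplied ERR reporter cells; cells were plated 6 h before compound addition by pin tool.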

Assay [13] is described as follows: qHTS RealTime-Glo MT Cell Viability Assay in HepG2 cells - 24 hour (AID 1224867). Note: nearly all actives have a fitted effect of over 50% in size. Note: potency is the fitted concentration of half-maximal effect. The procedure, abridged: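 Real-time, nonlytic viability: 600 HepG2 cells/well mixed with NanoLuc enzyme plus prosubstrate; 5 h settle, compound (DMSO) added by pintool; luminescence monitored over 40 h at 37 C.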
Assay [14] is described as follows: A CellTox Green Cytotoxicity Assay to monitor cytotoxicity in HEK293 cells - 0 hour (AID 1224869). Note: nearly all actives have a fitted effect of over 50% in size. The procedure, abridged:
(§1)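 Read-out: fluorescence of a cell-impermeant cyanine dye staining DNA of dead cells, proportional to cytotoxicity. HEK293, 600 cells/well with reagent, compound (23 nL DMSO) added after 5 h; reads at 0, 8, 16, 24, 32, 40 h.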

Assay [15] can be described thus: qHTS RealTime-Glo MT Cell Viability Assay in HepG2 cells - 40 hour (AID 1224870). Note: nearly all actives have a fitted effect of over 50% in size. Note: potency is the fitted concentration of half-maximal effect. The procedure, abridged: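 HepG2 cells (600/well) mixed with RealTime-Glo MT reagent, settled 5 h at 37 C/5% CO2 before compound addition. Nonlytic NanoLuc luminescence from viable-cell prosubstrate reduction read repeatedly during 40 h treatment at 37 C.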
The nature of assay [16]: A CellTox Green Cytotoxicity Assay to monitor cytotoxicity in HEK293 cells - 40 hour (AID 1224871). Note: nearly all actives have a fitted effect of over 45% in size. Note: potency is the fitted concentration of half-maximal effect. In outline: as §1
The nature of assay [17]: qHTS RealTime-Glo MT Cell Viability Assay in HEK293 cells - 16 hour (AID 1224872). Note: nearly all actives have a fitted effect of over 50% in size. Note: potency is the fitted concentration of half-maximal effect. The procedure, abridged:
(§2)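 Cells + reagent dispensed (600 cells/well, HEK293) → 5 h at 37 C/5% CO2 → 23 nL compound in DMSO pinned → 40 h at 37 C → luminescence read at 0, 8, 16, 24, 32, 40 h.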

Assay [18] has as its target Thyrotropin receptor (Homo sapiens) (UniProt P16473). The assay can be described thus: qHTS assay to identify small molecule agonists of the thyroid stimulating hormone receptor (TSHR) signaling pathway (AID 1224843; calls by dose curve; note: nearly all actives have a fitted effect of over 45% in size; note: potency is the fitted concentration of half-maximal effect). In outline: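 Agonist-mode screen: TSHR HEK293 cells received test chemicals for half an hour at room temperature, then HTRF cAMP detection reagents for one hour prior to fluorescence measurement. Each chemical ran as a 15-concentration series, triplicated.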

Assay [19] is described as follows: qHTS RealTime-Glo MT Cell Viability Assay in HEK293 cells - 32 hour (AID 1224868). Note: nearly all actives have a fitted effect of over 50% in size. Note: potency is the fitted concentration of half-maximal effect. In outline:
as §2
% is set by controls: 0 for no effect and ±100 for the full control effect.

Nuclear receptor subfamily 1 group I member 3 (Homo sapiens), sequence (Q14994 whole entry, looked up): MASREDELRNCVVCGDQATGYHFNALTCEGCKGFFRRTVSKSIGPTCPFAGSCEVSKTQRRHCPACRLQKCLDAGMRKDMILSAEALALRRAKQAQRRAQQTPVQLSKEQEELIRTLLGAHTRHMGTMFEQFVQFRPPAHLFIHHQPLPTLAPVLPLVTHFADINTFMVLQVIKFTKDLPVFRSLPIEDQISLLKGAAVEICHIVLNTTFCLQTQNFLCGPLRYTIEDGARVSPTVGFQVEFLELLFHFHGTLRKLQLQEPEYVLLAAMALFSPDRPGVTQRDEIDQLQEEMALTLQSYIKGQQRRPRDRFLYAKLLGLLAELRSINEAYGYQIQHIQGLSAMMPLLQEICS
Thyrotropin receptor (Homo sapiens), sequence (P16473 whole entry, looked up): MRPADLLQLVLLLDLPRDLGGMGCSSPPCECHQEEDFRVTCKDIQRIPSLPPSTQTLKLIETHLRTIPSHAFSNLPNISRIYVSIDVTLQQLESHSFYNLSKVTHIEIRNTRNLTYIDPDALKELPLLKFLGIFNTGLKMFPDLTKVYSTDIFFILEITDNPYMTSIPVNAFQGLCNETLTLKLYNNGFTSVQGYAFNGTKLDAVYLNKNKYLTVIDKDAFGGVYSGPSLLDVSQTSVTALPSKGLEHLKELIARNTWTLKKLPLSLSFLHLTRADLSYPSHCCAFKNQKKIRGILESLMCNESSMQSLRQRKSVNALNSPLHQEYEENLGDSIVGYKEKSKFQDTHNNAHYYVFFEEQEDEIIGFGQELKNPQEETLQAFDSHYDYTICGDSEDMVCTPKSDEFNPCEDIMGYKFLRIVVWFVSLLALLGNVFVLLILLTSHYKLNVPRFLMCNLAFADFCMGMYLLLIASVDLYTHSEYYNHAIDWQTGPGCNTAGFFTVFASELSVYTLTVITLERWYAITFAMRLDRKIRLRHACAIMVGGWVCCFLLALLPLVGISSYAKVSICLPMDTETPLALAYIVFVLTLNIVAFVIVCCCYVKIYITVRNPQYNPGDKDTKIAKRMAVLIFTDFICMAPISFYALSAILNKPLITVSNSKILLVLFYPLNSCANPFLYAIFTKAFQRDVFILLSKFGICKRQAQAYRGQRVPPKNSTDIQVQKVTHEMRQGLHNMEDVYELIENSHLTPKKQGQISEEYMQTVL

Consider `CCCCC(CC)COP(=O)(O)OCC(CC)CCCC` (stereo not drawn), for which the Potency result in assay [1], in assay [2], in [3], in assay [4], in assay [5] and in [7] was “inactive” in each case. Besides, the Potency result in assay [9], in [10], in assay [13], in [14], in [15] and in [17] was “inactive” each time. Besides, the Potency in [6] was 27.4 µM (active) and 21.7 µM (active); in assay [8] it was 17.4 µM (active) and 5.49 µM (active); in assay [11], 30.7 µM (active) and 27.3 µM (active); in assay [16] it was 43.6 µM (active). Also, the activity change, positive = activation in [12] was -51.6% and -55.8%.
On to `CN(C)[C@@H]1C(=O)C(C(N)=O)=C(O)[C@@]2(O)C(=O)C3=C(O)c4c(O)cccc4C[C@H]3C[C@@H]12`, for which the Potency result in assay [1], in assay [2], in assay [3], in assay [4], in assay [5] and in [7] was “inactive” throughout. Also, the Potency result in [18], in assay [8], in assay [9], in [10], in assay [13] and in [19] was “inactive” in each case. The Potency entry in assay [14], in [15], in assay [16] and in assay [17] was “inactive” each time. Also, in assay [6], the Potency was 26.6 µM (active). Moreover, the activity change, positive = activation in assay [12] was -27.8% [at 42.5 µM].
`CCCCCCCCCCCCCCCC(=O)OC[C@H](O)[C@H]1OC(=O)C(O)=C1O`: the Potency result in [1], in assay [2], in assay [3], in [4], in assay [5] and in assay [6] was “inactive” throughout. Moreover, the Potency entry in assay [7], in [18], in assay [10], in assay [13], in assay [14] and in [15] was “inactive” throughout. In assay [17], the Potency entry is “inactive”. In [8], the Potency is 54.9 µM (active). Further, the activity change, positive = activation in assay [12] was -29.6%.
For the compound `CCCC(c1cc(C(C)(C)C)c(O)cc1C)c1cc(C(C)(C)C)c(O)cc1C`, the Potency in [1] is 39 µM (active); in [2] it was 31 µM (active); in assay [3], 24.6 µM (active); in assay [5], 22 µM (active); in assay [6], 24.6 µM (active); in [18], 6.19 µM (active). For the same compound, the Potency was 25.6 µM (active) in [10]; 15.5 µM (active) in assay [11]; 39.4 µM (active) in assay [13]; 19.7 µM (active) in assay [19]; 31.3 µM (active) in assay [15]; 49.6 µM (active) in [16]. Moreover, the Potency in [17] was 24.8 µM (active). Besides, the Potency entry in [4], in [7], in assay [9] and in assay [14] was “inactive” each time. Further, in assay [12], the activity change, positive = activation was -83.3%.
Turning to `CN(C)c1ccc(C2(c3ccc(N(C)C)cc3)OC(=O)c3cc(N(C)C)ccc32)cc1`, the Potency result in assay [1], in assay [2], in assay [3], in assay [4], in [5] and in assay [6] was “inactive” each time. For the same compound, the Potency entry in assay [7], in assay [18], in assay [8], in [10], in assay [11] and in assay [19] was “inactive” throughout. The Potency entry in assay [14] and in assay [17] was “inactive” throughout. For the same compound, in assay [12], the activity change, positive = activation was -13.6%.
